# RORg inh: inhibitors of mouse ROR gamma transcriptional activity; P51450; Drosophila S2 Gal4-RORgamma UAS-luciferase reporter, 20 h; Potency, µM (series often up to 53.6 µM), usual class: inhibitors; actives 5.4% (n = 310,000); AID 2551; also: nearly all actives have a fitted effect of over 60% in size
# Target sequence (P51450 whole entry, looked up, the tested form may be a part): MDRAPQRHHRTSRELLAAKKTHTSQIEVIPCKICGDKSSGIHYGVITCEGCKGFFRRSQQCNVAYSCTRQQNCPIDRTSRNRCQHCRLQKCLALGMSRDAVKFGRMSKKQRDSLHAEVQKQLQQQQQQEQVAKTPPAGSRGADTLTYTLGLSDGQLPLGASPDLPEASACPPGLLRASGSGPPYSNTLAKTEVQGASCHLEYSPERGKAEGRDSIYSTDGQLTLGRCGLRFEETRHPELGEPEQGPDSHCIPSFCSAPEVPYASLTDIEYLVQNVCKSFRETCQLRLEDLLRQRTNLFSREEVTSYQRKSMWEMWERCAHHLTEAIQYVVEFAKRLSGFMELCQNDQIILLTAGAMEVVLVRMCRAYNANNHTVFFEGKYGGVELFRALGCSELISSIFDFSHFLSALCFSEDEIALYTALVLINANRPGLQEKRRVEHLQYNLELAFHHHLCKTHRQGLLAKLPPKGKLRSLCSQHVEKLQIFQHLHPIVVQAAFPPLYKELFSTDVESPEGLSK
#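 Stably transfected Drosophila Schneider cells are the test system, with ROR gamma fused to Gal4 and luciferase under UAS control; luminescence is read after 20 hr of 700 uM copper sulfate induction at ambient temperature.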
# Gal4-VP16 FLuc: counter-screen for ROR gamma inhibitors: Gal4-VP16 reporter; Drosophila S2 Gal4-VP16 UAS-luciferase, luminescence, 20 h; Potency, µM (series often up to 53.6 µM), most hits filed as inhibitors; actives 3.5% (n = 310,000); AID 2546;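 also: Gal4-VP16 expression switched on by copper sulfate through the metallothionein promoter; nearly all actives have a fitted effect of over 50% in size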
# KinaseGlo FLuc: counter-screen: inhibitors of Kinase-Glo firefly luciferase. Q27757. Kinase-Glo luciferase, ATP luminescence, 8 min. Potency, µM (doses to about 38.3 µM), usual class: inhibitors. actives 0.28% (n = 200,000). AID 1379; also: nearly all actives have a fitted effect of over 60% in size
#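 Light output from Kinase-Glo luciferase with luciferin and 10 uM ATP in 50 mM imidazole pH 7.2, KCl, MgCl2, Tween 20, BSA; compound pin-delivered, 8-min ambient incubation, then luminescence read.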
# Hits are given with their value; i = inactive; ? = inconclusive; nt = no result shown; [ ] = dose if it differs, or a comment. An excerpt weighted towards active compounds, which were near 6.2% of everything screened. Calls follow the shape of the dose curve; as a rule, active = well fitted curve in the direction sought with a large enough effect; inconclusive = small, poorly fitted or top-dose-only effect, or another doubt; inactive = no such curve, though single readings can be large; an effect the other way counts as inactive or inconclusive.
SMILES,RORg inh,Gal4-VP16 FLuc,KinaseGlo FLuc
O=C(NCc1ccc(N2CCCC2=O)cc1)Nc1cccc(Cl)c1,i,i,i
Cc1cc(-n2c(C)cc(C(=S)N3CCOCC3)c2C)ccc1Br,8.9µM,?,i
CCOc1ccc(/C=N/O)cc1,i,i,i
CC1CCCC(NC(=O)COC(=O)CCC2CCCC2)C1C (stereo not given),i,0.56µM,i
O=C1[C@H]2CCCC[C@H]2C(=O)N1CCCCN1CCN(c2nsc3ccccc23)CC1,i[10 µM],i,nt
O=[N+]([O-])c1ccccc1-n1cnc2ccccc21,i,i,i
C/C(Cn1nc([N+](=O)[O-])cc1C)=N\NC(=O)COc1ccccc1[N+](=O)[O-],i,?,i
Cc1ccc(C(NC(=O)N2CCOCC2)C(Cl)Cl)cc1F (stereo not given),?,i,i
COc1ccc(C2=Nn3c(nnc3-c3cc(OC)ccc3OC)SC2)cc1,i,i,nt
COc1ccc(-n2c(Cn3nnc4ccccc43)n[nH]c2=S)cc1,i,i,i
COc1ccccc1C(=O)N/C(=C/c1ccc(Br)cc1)C(=O)N1CCCC1,i,i,i
CCOc1ccc(/C=N/Nc2cc(C)nc(N3CCOCC3)n2)cc1,i,i,nt
CN(C)Cc1ccccc1Sc1cccc2ccccc12,10µM,14µM,i
O=C(OCn1ncc(Cl)c(Cl)c1=O)c1ccc(F)cc1,?,6.31µM,i
Clc1ccc(-n2cccc2CN2CCc3c([nH]c4ccccc34)C2c2ccccn2)nc1 (stereo not given),13µM,i,i
COc1ccc(NC(=O)COC(=O)c2ncc(Cl)c(Cl)c2Cl)c(OC)c1,i,i,i
CCN1/C(=C/c2ccc3ccccc3[n+]2CCCS(=O)(=O)[O-])C=Cc2cc(C)ccc21,i,i,nt
O=C(Nc1nnc(C2=COCCO2)o1)c1cccc(F)c1,0.63µM,0.56µM,nt
Cc1cc(C)c2nc(C(F)(F)F)nc(N3CCN(C(=O)c4ccco4)CC3)c2c1,1µM,0.89µM,i
CCc1ccc(NC(=O)c2nc(S(=O)(=O)Cc3ccccc3)ncc2Cl)cc1,0.28µM,3.2µM,nt
N#CCCn1cc(C(=O)Nc2ccccc2Br)c(-c2cc3ccccc3o2)n1,?,7.9µM,i
O=C(CC1Nc2c3ccccc3nc(=S)n2C1=O)NC1CCCCC1 (stereo not given),i,i,i
Cc1cccc(C(=O)Oc2ccccc2C(=O)N2CCOCC2)c1,i,i,nt
CCOC(=O)c1sc(NC(=O)CSc2nc(C)cc(-c3ccccc3)n2)c(C#N)c1C,i,i,i
CCN1CCN(c2ccc(S(=O)(=O)N3CCCCC3)cc2NC(=O)COc2ccc(Cl)c(C)c2)CC1,0.1µM,i,nt
SMILES,RORg inh,Gal4-VP16 FLuc,KinaseGlo FLuc
Brc1ccc(-c2noc(C3CCCCC3)n2)cc1,i,i,i
Cc1nn(-c2ccccn2)c2c1-c1nc(N)ncc1CC2,i,i,i
CC(C)COC(=O)NCC12C=CC(O1)C1C(=O)N(c3ccc(Cl)cc3)C(=O)C12 (stereo not given),4µM,20µM,i
CCN(CC(=O)NCCc1ccc(Cl)cc1)Cc1nc2ccccc2c(=O)[nH]1,2.2µM,?,i
O=C(COC(=O)/C=C/c1ccco1)NCCc1ccccc1,i,i,i
Cc1ccc(C(=O)Nc2ccc3c(c2)OCO3)cc1,?,i,i
CC(C)=CCC/C(C)=C/C=O,i,i,nt
S=C(Nc1ccc(Oc2ccccc2)cc1)NC1CCCCC1,2.24µM,i[0.365 µM],i
CC[C@H](C)[C@H](N)C(=O)N[C@@H](CCCCN)C(=O)N[C@H](C(=O)N[C@@H](C)C(=O)N[C@H](C(=O)O)C(C)C)C(C)C,i,i,nt
O=C(Nc1cc(Cl)cc(Cl)c1)Nc1cnccn1,i,i,nt
Cc1nc(SC(C(N)=O)c2ccccc2)c(C#N)c(C)c1C (stereo not given),i,i,nt
CC[C@H](C)[C@H](NC(=O)[C@H](CC(=O)O)NC(=O)[C@H](CC(C)C)NC(=O)[C@H](NC(C)=O)C(c1ccccc1)c1ccccc1)C(=O)N[C@H](C(=O)N[C@@H](Cc1c[nH]c2ccccc12)C(=O)O)[C@@H](C)CC,i,i,nt
CCNC(=S)N/N=C/c1sc(N2CCCCC2)nc1-c1cccs1,?,17.8µM,11.2µM
CCc1ccc2nc(N(CCCN(C)C)C(=O)c3ccc(S(=O)(=O)N4CCCC4)cc3)sc2c1,i,i,nt
O=C(NC(=S)NCc1cccnc1)c1ccccc1,i,i,i
COCc1cc(C)nc(SCC(=O)Nc2ccc(N3CCOCC3)cc2)c1C#N,i,i,nt
COc1cc2ccccc2cc1C(=O)Nc1sc2c(c1C(N)=O)CCN(C(C)C)C2,13µM,18µM,nt
CC(=O)Nc1ccc(NC(=O)COc2ccc(Br)cc2C)cc1,i,i,i
Cc1ccsc1/C=N/NC(=O)CO,i,i,i
FC(F)(F)c1cccc(Oc2nc(-c3ccccc3)nnc2C(F)(F)F)c1,i,i,i
O=C(/C=C/c1ccc(F)cc1)NC(=S)NNC(=O)[C@H]1C[C@@H]1c1ccccc1,?,i,nt
CC[C@H](C)[C@H](NC(=O)[C@H](CCC(=O)O)NC(=O)[C@H](CO)NC(=O)[C@@H](NC(=O)[C@H](C)N)C(C)C)C(=O)N[C@@H](CCC(N)=O)C(=O)N[C@@H](CC(C)C)C(=O)N[C@@H](CCSC)C(=O)N[C@@H](Cc1cnc[nH]1)C(=O)N[C@@H](CC(N)=O)C(=O)N[C@@H](CC(C)C)C(=O)NCC(=O)N[C@@H](CCCCN)C(=O)N[C@@H](Cc1cnc[nH]1)C(=O)N[C@@H](CC(C)C)C(=O)N[C@@H](C)C(=O)N[C@@H](CO)C(=O)N[C@H](C(=O)N[C@@H](CCC(=O)O)C(=O)N[C@@H](CCCNC(=N)N)C(=O)N[C@@H](CCSC)C(=O)N[C@@H](CCC(N)=O)C(=O)N[C@@H](Cc1c[nH]c2ccccc12)C(=O)N[C@@H](CC(C)C)C(=O)N[C@@H](CCCNC(=N)N)C(=O)N[C@@H](CCCCN)C(=O)N[C@@H](CCCCN)C(=O)N[C@@H](CC(C)C)C(=O)N[C@@H](CCC(N)=O)C(=O)N[C@@H](CC(=O)O)C(=O)N[C@H](C(=O)N[C@@H](Cc1cnc[nH]1)C(=O)N[C@@H](CC(N)=O)C(=O)N[C@@H](Cc1ccccc1)C(=O)O)C(C)C)C(C)C,i,i,nt
CCCN(CCC)c1ccc(/C=C/c2ccc3cc(OCC)ccc3n2)cc1,i,i,nt
